Assay results as given in PubChem BioAssay (Tox21).
Values joined by “and” are separate entries in the source; they are usually repeats but may differ in a detail not shown here. Identical values can stand only once. Inconclusive results are not listed. Active and inactive are the calls of the source. Calls come from the whole dose curve; as a rule, active = well fitted curve in the direction sought with a large enough effect in the repeat runs; inconclusive = weak or mixed curves; inactive = no such curve, though single readings can be large; an effect the other way counts as inactive or inconclusive.

What was measured:
[1] = A CellTox Green Cytotoxicity Assay to monitor cytotoxicity in HEK293 cells - 40 hour (AID 1224871); note: nearly all actives have a fitted effect of over 45% in size; note: potency is the fitted concentration of half-maximal effect
Summary of the method: (§1)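 Dead-cell fluorescence measured kinetically: asymmetric cyanine dye, HEK293, 600 cells/well, 5 h settle, 23 nL cpd/DMSO, 37 C, reads 0–40 h every 8 h.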

[2] = qHTS RealTime-Glo MT Cell Viability Assay in HepG2 cells - 8 hour (AID 1224873); note: nearly all actives have a fitted effect of over 55% in size
Summary of the method: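 Real-time viability: cells seeded at 600 per well together with NanoLuc and cell-permeant prosubstrate, compounds added after 5 h incubation. Luminescence tracked at 0, 8, 16, 24, 32 and 40 h of exposure.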

[3] = A CellTox Green Cytotoxicity Assay to monitor cytotoxicity in HEK293 cells - 24 hour (AID 1224875); note: nearly all actives have a fitted effect of over 45% in size; note: potency is the fitted concentration of half-maximal effect
Summary of the method: as §1

[4] = A CellTox Green Cytotoxicity Assay to monitor cytotoxicity in HepG2 cells - 16 hour (AID 1224876); note: nearly all actives have a fitted effect of over 45% in size; note: potency is the fitted concentration of half-maximal effect
Summary of the method: (§2)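 First, HepG2 cells (600/well) mixed with reagent were plated; second, after 5 h at 37 C they received compounds via pintool; third, fluorescence was measured at 0 h through 40 h at 8 h intervals.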

[5] = qHTS RealTime-Glo MT Cell Viability Assay in HepG2 cells - 32 hour (AID 1224877); note: nearly all actives have a fitted effect of over 55% in size; note: potency is the fitted concentration of half-maximal effect
Summary of the method: (§3)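 Tox21 10K library screened in qHTS format on HepG2 cells carrying RealTime-Glo reagents. Compounds were added after a 5 h preincubation, and the luminescent signal from continuous culture was measured repeatedly during 40 h treatment.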

[6] = A CellTox Green Cytotoxicity Assay to monitor cytotoxicity in HepG2 cells - 24 hour (AID 1224878); note: nearly all actives have a fitted effect of over 45% in size; note: potency is the fitted concentration of half-maximal effect
Summary of the method: as §2

[7] = A CellTox Green Cytotoxicity Assay to monitor cytotoxicity in HepG2 cells - 40 hour (AID 1224879); note: nearly all actives have a fitted effect of over 40% in size; note: potency is the fitted concentration of half-maximal effect
Summary of the method: as §2

[8] = qHTS RealTime-Glo MT Cell Viability Assay in HEK293 cells - 0 hour (AID 1224880); note: nearly all actives have a fitted effect of over 45% in size; note: potency is the fitted concentration of half-maximal effect
Summary of the method: (§4)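 600 HEK293 cells per well, dispensed already mixed with RealTime-Glo MT reagents. Compound dosing came 5 h later. The same wells were read for luminescence at 0, 8, 16, 24, 32 and 40 h of exposure at 37 C.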

[9] = A CellTox Green Cytotoxicity Assay to monitor cytotoxicity in HEK293 cells - 32 hour (AID 1224881); note: nearly all actives have a fitted effect of over 40% in size; note: potency is the fitted concentration of half-maximal effect
Summary of the method: as §1

[10] = A CellTox Green Cytotoxicity Assay to monitor cytotoxicity in HepG2 cells - 0 hour (AID 1224882); note: nearly all actives have a fitted effect of over 35% in size
Summary of the method: as §2

[11] = A CellTox Green Cytotoxicity Assay to monitor cytotoxicity in HepG2 cells - 32 hour (AID 1224883); note: nearly all actives have a fitted effect of over 50% in size; note: potency is the fitted concentration of half-maximal effect
Summary of the method: as §2

[12] = qHTS RealTime-Glo MT Cell Viability Assay in HepG2 cells - 16 hour (AID 1224885); note: nearly all actives have a fitted effect of over 50% in size
Summary of the method: as §3

[13] = A CellTox Green Cytotoxicity Assay to monitor cytotoxicity in HEK293 cells - 16 hour (AID 1224888); note: nearly all actives have a fitted effect of over 35% in size
Summary of the method: as §1

[14] = qHTS RealTime-Glo MT Cell Viability Assay in HepG2 cells - 0 hour (AID 1224889); note: nearly all actives have a fitted effect of over 50% in size; note: potency is the fitted concentration of half-maximal effect
Summary of the method: as §3

[15] = A CellTox Green Cytotoxicity Assay to monitor cytotoxicity in HepG2 cells - 8 hour (AID 1224890); note: nearly all actives have a fitted effect of over 45% in size
Summary of the method: as §2

[16] = qHTS RealTime-Glo MT Cell Viability Assay in HEK293 cells - 16 hour (AID 1224872); note: nearly all actives have a fitted effect of over 50% in size; note: potency is the fitted concentration of half-maximal effect
Summary of the method: (§5)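 Luminescence generated by NanoLuc from substrate produced by living HEK293 cells served as the viability signal. Each value reflects the reading at its stated time point during continuous 40 h compound exposure at 37 C.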

[17] = qHTS RealTime-Glo MT Cell Viability Assay in HEK293 cells - 40 hour (AID 1224874); conditions: RealTime-Glo luminescence; max response: hits give low values; note: nearly all actives have a fitted effect of over 50% in size; note: potency is the fitted concentration of half-maximal effect
Summary of the method: as §4

[18] = A CellTox Green Cytotoxicity Assay to monitor cytotoxicity in HEK293 cells - 8 hour (AID 1224884); note: nearly all actives have a fitted effect of over 35% in size
Summary of the method: as §1

[19] = qHTS RealTime-Glo MT Cell Viability Assay in HEK293 cells - 24 hour (AID 1224886); note: nearly all actives have a fitted effect of over 50% in size; note: potency is the fitted concentration of half-maximal effect
Summary of the method: as §5

[20] = qHTS RealTime-Glo MT Cell Viability Assay in HEK293 cells - 8 hour (AID 1224887); note: nearly all actives have a fitted effect of over 50% in size; note: potency is the fitted concentration of half-maximal effect
Summary of the method: as §4
% is set by controls: 0 for no effect and ±100 for the full control effect.

CCCCOC(=O)c1ccccc1C(=O)OCc1ccccc1
inactive: Potency [1] | Potency [2] | Potency [3] | Potency [4] | Potency [5] | Potency [6] | Potency [7] | Potency [8] | Potency [9] | Potency [10] | Potency [11] | Potency [12] | Potency [13] | Potency [14] | Potency [15]

Cl/C=C\C[N+]12CN3CN(CN(C3)C1)C2
inactive: Potency [1] | Potency [2] | Potency [3] | Potency [4] | Potency [6] | Potency [7] | Potency [8] | Potency [9] | Potency [10] | Potency [11] | Potency [12] | Potency [13] | Potency [14] | Potency [15]

Cl/C=C\Cl
inactive: Potency [1] | Potency [16] | max response [17] 0.558% | Potency [3] | Potency [4] | Potency [5] | Potency [6] | Potency [7] | Potency [8] | Potency [9] | Potency [10] | Potency [11] | Potency [18] | Potency [12] | Potency [19] | Potency [13] | Potency [14] | Potency [15]

C(=NC1CCCCC1)=NC1CCCCC1
inactive: Potency [4] | Potency [8] | Potency [10] | Potency [18] | Potency [14] | Potency [15]
active: Potency [1] 19.6 µM and 21.9 µM | Potency [16] 19.6 µM and 19.5 µM | Potency [17] 17.5 µM and 24.5 µM | Potency [3] 22 µM and 34.7 µM | Potency [5] 12.4 µM and 12.3 µM | Potency [6] 11 µM and 15.5 µM | Potency [7] 9.84 µM and 11 µM | Potency [9] 19.6 µM and 24.5 µM | Potency [11] 11 µM and 12.3 µM | Potency [19] 19.6 µM and 19.5 µM

COC(=O)C(C)N(C(=O)Cc1ccccc1)c1c(C)cccc1C (stereo unspecified)
inactive: Potency [1] | Potency [2] | Potency [3] | Potency [4] | Potency [5] | Potency [9] | Potency [10] | Potency [18] | Potency [12] | Potency [13]
active: Potency [14] 21.9 µM

BrCCCCBr
inactive: Potency [1] | Potency [16] | max response [17] 17.9% | Potency [3] | Potency [4] | Potency [5] | Potency [6] | Potency [7] | Potency [8] | Potency [9] | Potency [10] | Potency [11] | Potency [12] | Potency [19] | Potency [13] | Potency [14] | Potency [15]

O=C(Nc1ccccc1)Nc1cnns1
active: Potency [17] 27.5 µM | Potency [19] 24.5 µM
inactive: Potency [1] | Potency [2] | Potency [3] | Potency [4] | Potency [6] | Potency [7] | Potency [8] | Potency [9] | Potency [10] | Potency [11] | Potency [18] | Potency [12] | Potency [13] | Potency [14] | Potency [15]

N#Cc1cc(I)c(O)c(I)c1
inactive: Potency [1] | Potency [2] | Potency [3] | Potency [4] | Potency [5] | Potency [6] | Potency [7] | Potency [8] | Potency [9] | Potency [10] | Potency [11] | Potency [18] | Potency [12] | Potency [20] | Potency [13] | Potency [14] | Potency [15]

CCOP(=S)(OCC)SCn1nnc2ccccc2c1=O
active: Potency [16] 21.9 µM | Potency [17] 19.5 µM | Potency [19] 21.9 µM | Potency [20] 21.9 µM
inactive: Potency [1] | Potency [3] | Potency [4] | Potency [5] | Potency [6] | Potency [7] | Potency [8] | Potency [9] | Potency [10] | Potency [11] | Potency [18] | Potency [13] | Potency [15]

CN1[C@@H]2CC[C@H]1CC(OC(=O)c1cc(Cl)cc(Cl)c1)C2 (stereo partly specified)
active: Potency [4] 21.3 µM | Potency [6] 23.9 µM | Potency [7] 23.9 µM | Potency [11] 23.9 µM
inactive: Potency [1] | Potency [16] | Potency [3] | Potency [8] | Potency [9] | Potency [10] | Potency [18] | Potency [20] | Potency [13] | Potency [14]

CS/C(C)=N/OC(=O)N(C)SN(C)C(=O)O/N=C(\C)SC
inactive: Potency [8] | Potency [10]
active: Potency [1] 49 µM | Potency [16] 38.9 µM | Potency [17] 43.6 µM | Potency [6] 54.9 µM | Potency [7] 54.9 µM | Potency [9] 54.9 µM | Potency [11] 54.9 µM | Potency [19] 49 µM | Potency [20] 43.6 µM

Cc1ccc(-c2c(Cl)nc(C#N)n2S(=O)(=O)N(C)C)cc1
inactive: Potency [1] | Potency [16] | Potency [3] | Potency [4] | Potency [5] | Potency [6] | Potency [7] | Potency [8] | Potency [9] | Potency [10] | Potency [11] | Potency [18] | Potency [12] | Potency [19] | Potency [20] | Potency [13]

O=C1CN=C(c2ccccc2)c2cc(Cl)ccc2N1CC1CC1
active: Potency [8] 16.3 µM
inactive: Potency [1] | Potency [2] | Potency [3] | Potency [4] | Potency [5] | Potency [6] | Potency [7] | Potency [9] | Potency [10] | Potency [11] | Potency [18] | Potency [12] | Potency [13]

c1ccc(CN2CCNCC2)cc1
inactive: Potency [1] | Potency [16] | max response [17] 3.29% | Potency [3] | Potency [4] | Potency [5] | Potency [6] | Potency [7] | Potency [8] | Potency [9] | Potency [10] | Potency [11] | Potency [12] | Potency [19] | Potency [20] | Potency [13]

CCOC(=O)CBr
inactive: Potency [1] | Potency [2] | max response [17] -15% | Potency [3] | Potency [4] | Potency [5] | Potency [6] | Potency [7] | Potency [8] | Potency [9] | Potency [10] | Potency [11] | Potency [18] | Potency [12] | Potency [13] | Potency [14] | Potency [15]

CCOc1nc(F)cc2nc(S(=O)(=O)Nc3c(Cl)cccc3Cl)nn12
inactive: Potency [1] | Potency [16] | max response [17] 30.5% | Potency [3] | Potency [4] | Potency [5] | Potency [6] | Potency [7] | Potency [9] | Potency [10] | Potency [11] | Potency [18] | Potency [12] | Potency [19] | Potency [20] | Potency [13]
